Compound activity: PubChem, National Center for Advancing Translational Sciences (NCATS)
The list is not random: actives were taken first. Their share in the collection is about 10%.
BAZ2B block – inhibitors of human BAZ2B bromodomain | Potency, µM (highest dose often 114 µM), actives largely listed as inhibitors | AlphaScreen BAZ2B-H3K14Ac peptide displacement | AID 504333 | actives 4.4% (n = 360,000); note: nearly all actives have a fitted effect of over 60% in size
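Compounds, titrated to a top concentration of 110 uM, were incubated 30 min at room temperature with preformed BAZ2B/acetyl-K14 H3 peptide complex (50 nM each). Proximity signal was measured by AlphaScreen after 20 min with beads.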
HP1b binding inh – HP1-beta chromodomain-methylated histone interaction inhibition; Potency, µM (doses to about 114 µM), hits mostly inhibitors; actives 0.56% (n = 390,000); AlphaScreen HP1-beta / biotin-H3K9me3 peptide binding; note: nearly all actives have a fitted effect of over 70% in size
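Compound inhibition of the preformed complex between 50 nM HP1-beta and 50 nM biotinylated H3K9me3 peptide was read by AlphaScreen. Buffer was PBS pH 7.4 with 0.01% Tween-20. Incubations ran 30 min at room temperature, with 10 ug/mL donor/acceptor beads.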
G9a inh – G9a (human) methyltransferase inhibition; Q96KQ7; G9a H3K9 monomethylation, AlphaScreen, 2 h; Potency, µM (series often up to 102 µM), usual class: inhibitors; actives 8.8% (n = 350,000); AID 504332; note: nearly all actives have a fitted effect of over 75% in size
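AlphaScreen read-out: biotin-H3K9 peptide (500 nM) methylation by 20 nM enzyme with 20 uM SAM, 2 h at room temperature after 15 min compound preincubation; anti-monomethyl H3K9 antibody plus donor/acceptor beads, 10 min dark.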
GLS inhibitor – inhibitors of human glutaminase (GLS) | actives 0.21% (n = 410,000) | AID 624170 | O94925 | GLS enzymatic activity, qHTS titration | Potency, µM (top dose mostly 45.5 µM), usual class: inhibitors
Target sequence (O94925 whole entry, looked up): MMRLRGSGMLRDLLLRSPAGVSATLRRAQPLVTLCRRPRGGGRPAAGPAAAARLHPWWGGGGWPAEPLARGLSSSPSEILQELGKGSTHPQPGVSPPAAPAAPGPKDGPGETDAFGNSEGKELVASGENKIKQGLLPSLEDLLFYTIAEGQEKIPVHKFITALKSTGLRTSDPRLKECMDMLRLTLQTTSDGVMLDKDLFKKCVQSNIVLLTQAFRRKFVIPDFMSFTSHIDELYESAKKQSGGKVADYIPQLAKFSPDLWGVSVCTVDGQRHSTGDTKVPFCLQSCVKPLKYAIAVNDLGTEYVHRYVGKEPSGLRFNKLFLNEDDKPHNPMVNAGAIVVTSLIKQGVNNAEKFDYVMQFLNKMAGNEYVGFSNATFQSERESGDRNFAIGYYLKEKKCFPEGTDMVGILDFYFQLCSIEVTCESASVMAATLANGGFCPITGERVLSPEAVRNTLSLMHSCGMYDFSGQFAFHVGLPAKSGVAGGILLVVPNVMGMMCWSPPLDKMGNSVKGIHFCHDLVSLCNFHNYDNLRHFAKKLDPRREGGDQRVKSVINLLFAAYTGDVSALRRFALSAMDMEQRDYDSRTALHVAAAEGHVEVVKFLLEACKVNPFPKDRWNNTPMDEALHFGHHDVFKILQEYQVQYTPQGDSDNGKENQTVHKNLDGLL
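Glutamate formation by hKGA was monitored fluorometrically using coupled glutamate oxidase, HRP and Amplex Red. Substrate was added as 1 mM L-glutamine solution; incubation was 30 min at RT after an initial read.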
JMJD2A Tudor inh – JMJD2A Tudor domain (human) inhibition; AID 504339; Potency, µM (titrated, usually from 114 µM), usual class: inhibitors; AlphaScreen JMJD2A-Tudor / H3K4me3 peptide binding; actives 4.4% (n = 390,000); note: nearly all actives have a fitted effect of over 50% in size
Each line names hits and unclear results; the compound was inactive in the other large screens; ! = not confirmed by another sample. Calls come from the whole dose curve; as a rule, active = well fitted curve in the direction sought with a large enough effect; inconclusive = small, poorly fitted or top-dose-only effect, or another doubt; inactive = no such curve, though single readings can be large; an effect the other way counts as inactive or inconclusive.

CCOC(=O)C1CCCN(C(=O)c2cncc(Br)c2)CC1 (stereo unspecified)	none (no result: BAZ2B block, HP1b binding inh, G9a inh, JMJD2A Tudor inh)
C[C@@H]1NC(=O)c2cc([N+](=O)[O-])cc(I)c2OCC[C@@H](C(N)=O)NC(=O)[C@H](CCCCN)NC1=O	G9a inh 45µM
Cc1nc(N2CCN(Cc3ccc(Cl)cc3)CC2)c2oc3ccccc3c2n1	BAZ2B block inconclusive (no result: G9a inh)
COc1ccccc1NC(=O)CSc1sc2c(O)cc(=O)[nH]c2c1C#N	BAZ2B block inconclusive, G9a inh 8.9µM, JMJD2A Tudor inh inconclusive
CCOC(=O)C1=C(C)N=c2s/c(=C\c3ccc(O)c([N+](=O)[O-])c3)c(=O)n2C1c1ccccc1OC (stereo unspecified)	BAZ2B block 8.9µM, HP1b binding inh inconclusive, G9a inh 14µM, GLS inhibitor inconclusive, JMJD2A Tudor inh 10µM
CC(C)(C)CN1CCNC(=O)C1CC(=O)N1CCOc2ccccc2C1 (stereo unspecified)	G9a inh 50µM
CCc1ccccc1NC(=O)CCNS(=O)(=O)c1ccc2c(c1)CCCC(=O)N2	none
O=C(CN1CCN(c2ccccc2F)CC1)c1ccc(O)cc1O	none
Cc1[nH]c2ccccc2c1C(c1ccncc1)N1CCCCC1 (stereo unspecified)	BAZ2B block inconclusive, G9a inh 35µM
Cc1ccc(CNC(C)c2ccccc2)cc1 (stereo unspecified)	none
COc1ccc(/C=N\Nc2ncc(F)c(N3CCOCC3)n2)cc1OC	none (no result: G9a inh)
Cc1ccc(S(=O)(=O)NCC(=O)N(CC(=O)NC(C)(C)C)Cc2ccc3c(c2)OCO3)cc1	HP1b binding inh inconclusive
CC1C(=O)N2CCCc3cc(NC(=O)c4ccccc4Br)cc1c32 (stereo unspecified)	none
CCc1nnc(NC(=O)c2ccc(S(=O)(=O)N(CC)Cc3ccccc3)cc2)o1	BAZ2B block 50.1µM, GLS inhibitor inconclusive
CC(C)(C)N/N=C/c1c(O)n(-c2ccc(Cl)cn2)c(=O)c2ccccc12	G9a inh 3.16µM
CCc1ccc(S(=O)(=O)/N=C2\C=C(NS(=O)(=O)c3ccccc3)C(=O)c3ccccc32)cc1	BAZ2B block 8.9µM, HP1b binding inh 14µM, G9a inh 13µM, JMJD2A Tudor inh 22µM
CC(C)C1Nc2ccc(S(N)(=O)=O)cc2C2C=CCC21 (stereo unspecified)	BAZ2B block inconclusive, G9a inh 1.4µM, JMJD2A Tudor inh inconclusive
CN(C)CC[C@@H](c1ccc(Br)cc1)c1ccccn1	G9a inh 16µM! (no result: BAZ2B block)
Cc1ccc(-c2nc3ccccc3[nH]2)s1	G9a inh 7.94µM
COc1ccccc1C(=O)N/N=C(\C)CC(=O)Nc1ccc2c(c1)OCCO2	none
CC(=O)Nc1ccc(NC(=O)CSCCc2ccccn2)cc1	none
CCC(=O)OC1(C)C(=O)C=C2C=C(c3ccsc3)OC=C2C1=O (stereo unspecified)	BAZ2B block 50µM, HP1b binding inh inconclusive, G9a inh inconclusive, JMJD2A Tudor inh 28µM
Cc1ccccc1C1C(C#N)=C2NC(=O)c3c(sc4c3CCCCC4)N2C2=C1C(=O)CC(C)(C)C2 (stereo unspecified)	none (no result: HP1b binding inh, GLS inhibitor, JMJD2A Tudor inh)
COc1cccc2c1C(=O)c1c(O)c3c(c(O)c1C2=O)C[C@@](O)(C(=O)CO)C[C@@H]3OC1C[C@@H](N)[C@H](O)[C@H](C)O1 (stereo partly specified)	G9a inh 14µM (no result: BAZ2B block, HP1b binding inh, GLS inhibitor, JMJD2A Tudor inh)
O=S(=O)(Nc1ccn(-c2ccccc2)n1)c1ccc(Br)cc1	G9a inh 14µM
Cc1cc(C)n(Cc2ccc(C(=O)NN)o2)n1	none (no result: G9a inh)
Cc1cc(C)cc(NC(=O)Cn2cc(C(=O)c3ccncc3)c(=O)c3cc(C)c(C)cc32)c1	none
COCCn1c(=S)[nH]c2cc(OC)c(OC)cc2c1=O	G9a inh inconclusive, JMJD2A Tudor inh 89µM
CC(C)(C)NC(=O)C(=O)NNC(=O)c1cccc(F)c1	BAZ2B block inconclusive, JMJD2A Tudor inh 10µM
O=C(COC(=O)c1ccc2ncsc2c1)Nc1cc(Cl)ccc1F	none
CC(=O)c1ccc2c3c(cccc13)C(=O)N(c1c(C)nn(C)c1C)C2=O	G9a inh 10µM
COc1ccccc1NC(=O)N1CCCC1	none
COc1cc(OC)c(OC)cc1CN1CCSCC1	BAZ2B block 79µM, HP1b binding inh inconclusive, G9a inh inconclusive, JMJD2A Tudor inh 3.2µM
CC[n+]1c(/C=C2\Sc3ccccc3N2C)ccc2cccc(C)c21	BAZ2B block 45µM, HP1b binding inh inconclusive, G9a inh 25µM
Cc1oc(-c2cccs2)nc1CN1CCN(CCC(C)C)C(CCO)C1 (stereo unspecified)	none
O=C(C1CCN(S(=O)(=O)c2ccccc2)CC1)N1CCN(Cc2ccc3c(c2)OCO3)CC1	none
Cc1ccc(C)c(OCCC(=O)NNC(=O)c2ccncc2)c1	none
O=C(C1CCN(Cc2cc(Cl)ccc2O)CC1)N1CCN(Cc2ccccc2)CC1	BAZ2B block inconclusive, HP1b binding inh inconclusive, G9a inh inconclusive, JMJD2A Tudor inh 3.5µM
CN1CCN(S(=O)(=O)c2ccc(N(C)Cc3ccc(C(F)(F)F)cc3)c([N+](=O)[O-])c2)CC1	BAZ2B block 40µM, HP1b binding inh inconclusive, JMJD2A Tudor inh 25µM
C(=N\N1CCN(C2c3ccccc3-c3ccccc32)CC1)/c1cccs1	BAZ2B block inconclusive, JMJD2A Tudor inh inconclusive
Clc1ccc(-n2cc(-c3ccc(Br)cc3)[n+]3c2CCCCC3)cc1	none
CN1CCN(C(c2cccnc2)c2ccc3cccnc3c2O)CC1 (stereo unspecified)	BAZ2B block 10µM, HP1b binding inh inconclusive, G9a inh inconclusive, JMJD2A Tudor inh inconclusive
CN1c2ccccc2N(C)C1c1ccc2c(c1)OCO2	none
Brc1ccc(C2Nc3cccc4cccc(c34)N2)s1	BAZ2B block inconclusive, HP1b binding inh inconclusive, G9a inh 25µM
N#C/C(=C\C=C\c1ccccc1)C(=O)NCc1ccco1	BAZ2B block inconclusive
COc1ccc(C2CC(C(F)(F)F)n3ncc(C(=O)NCC4CCCO4)c3N2)cc1OC (stereo unspecified)	none
CCOC(=O)c1[nH]c(=S)n(Cc2ccccc2)c1C(=O)OCC	HP1b binding inh inconclusive, GLS inhibitor inconclusive, JMJD2A Tudor inh 3.2µM (no result: BAZ2B block, G9a inh)
Cc1cc(/C=c2/sc3nc4ccccc4n3c2=O)c(C)n1-c1ccccn1	G9a inh inconclusive, JMJD2A Tudor inh inconclusive
O=C(NC(=S)NNC(=O)c1ccc(Cl)cc1Cl)c1cccnc1	G9a inh 2.2µM, JMJD2A Tudor inh 45µM
Cc1ccc(C(=O)CSc2nsc(C)c2C#N)cc1	G9a inh 4.5µM
COc1cc(C(C)=O)ccc1OCC(O)CN1CCN(c2ccccn2)CC1 (stereo unspecified)	none
CCC(=O)NNc1ccc(Br)cc1	G9a inh inconclusive
Cc1ccccc1N(C(=O)c1ccccn1)C(C(=O)NCc1ccccc1)c1ccncc1 (stereo unspecified)	none
